# Screens (PubChem)
# DAX1 inh-1 = blocks DAX1 repression of SF-1 activated StAR promoter; inhibition, % at 6.8 µM; HEK293T StAR-luciferase reporter, SF-1/DAX-1 repression relief; 1.1% of 370,000 active; AID 652010;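 active = inhibition above the mean over all tested compounds plus 3 SD, cut at about 3.6% in these data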;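 also: higher inhibition means more luminescence from relief of DAX-1 repression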
# SMARCA2 act = activators of SMARCA2 function. activation, % at 9.1 µM. 1% of 370,000 active. MG213 cells, MMTV-luciferase reporter, dexamethasone, overnight; in the data active = activation above about 7.8%
# hgDAF12 agonist = activates the H. glycines DAF-12 receptor ligand-binding domain | HEK293 GAL4-hgDAF12 UAS-luciferase reporter, agonist luminescence; normalized to butyrate control | 1.8% of 370,000 active | AID 687014 | activation, % at 6.8 µM;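 active = activation above a cutoff set at the mean of all screened compounds plus 3 SD, cut at about 10% in these data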
# hcDAF-12 act = activates DAF-12 receptor from parasite H. contortus; HEK293 hcDAF-12 lit1-tk-luc reporter, luminescence; 0% DMSO, 100% Δ7-dafachronic acid; activation, % at 6.8 µM; 1.4% of 370,000 active;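 active = activation above the mean of all tested compounds plus 3 SD, cut at about 5.5% in these data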
# ssDAF12 agonist = S. stercoralis DAF-12 activation, primary screen; activation, % at 6.8 µM; 1% of 370,000 active; HEK293 ssDAF-12/GRIP1 lit1-tk-luc reporter, luminescence; % of 3 µM dafachronic acid response;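 active = activation above the mean over all tested compounds plus 3 SD, cut at about 0.9% in these data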
# DAX1 inh-2 = inhibitors of human orphan nuclear receptor DAX1 (NR0B1); 0.99% of 340,000 active; HEK293 Gal4-DAX1 luciferase reporter, luminescence; inhibition, % at 6.75 µM; P51843; AID 504766;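 active = inhibition above the mean over all tested compounds plus 3 SD, cut at about 4.2% in these data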;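 also: inhibition shows as a rise in luminescence from relieved DAX1 repression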
# Target sequence (P51843 207-470 limits assumed): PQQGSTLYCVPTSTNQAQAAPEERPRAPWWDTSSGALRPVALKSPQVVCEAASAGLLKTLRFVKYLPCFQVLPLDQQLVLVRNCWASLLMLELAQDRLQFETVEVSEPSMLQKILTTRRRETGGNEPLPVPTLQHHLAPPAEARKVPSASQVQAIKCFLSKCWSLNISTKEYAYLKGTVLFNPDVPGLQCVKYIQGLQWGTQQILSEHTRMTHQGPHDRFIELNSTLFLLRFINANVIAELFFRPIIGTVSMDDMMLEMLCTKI
# A number is an active result; - = inactive; . = no result given. Most compounds without a hit are left out; they make up all but 4.8% or so of the library.
SMILES,DAX1 inh-1,SMARCA2 act,hgDAF12 agonist,hcDAF-12 act,ssDAF12 agonist,DAX1 inh-2
CCc1nc2ccccc2c(=O)n1NC(=O)c1c(O)c2ccccc2[nH]c1=O,-,-,-,-,-,4.9
CCCc1cc(C(=O)Nc2cc(Cl)ccc2O)no1,-,-,11,5.6,-,-
CCOC(=O)N(C)C[C@H]1OCc2cnnn2CCCC(=O)N([C@@H](C)CO)C[C@@H]1C,-,-,-,-,-,-
CC(C)CN1CCCC(N2CCN(c3cccc(Cl)c3)CC2)C1 (stereo not given),-,-,-,6.3,-,-
COc1ccc(-c2nc(CN3CCCCC3c3cccnc3)c(C)o2)c(F)c1 (stereo not given),-,-,11.9,-,-,-
Cn1sc(NC(=O)c2cccc(Cl)c2)nc1=O,-,-,-,-,-,-
CC(C)(C)C1CCC2(CC1)Nc1cccc3cccc(c13)N2,-,-,-,-,-,-
CC(C)CC(C(=O)Nn1cnnc1)N1C(=O)c2ccccc2C1=O (stereo not given),-,-,-,-,-,-
COCC(=O)Nc1ccc2c(c1)[C@@H]1C[C@H](CC(=O)OC)O[C@H](CO)[C@@H]1O2,-,-,-,-,-,4.6
CCCCN1C(=O)C(=O)N(CC(=O)Nc2sc(C)c(CC)c2C(=O)OCC)C1=O,-,-,-,-,-,-
Nc1ccc(C(=O)OCCc2ccccc2)cc1,-,-,13,-,-,5.1
O=C(O)c1cccc(-n2cc(-c3cccc(C(F)(F)F)c3)cn2)c1,-,-,13,-,-,-
COc1cccc(CN2CCNC(=O)C2CC(=O)N(C)CCC2CCOCC2)c1OC (stereo not given),-,-,-,-,-,6.1
Cc1cc(C(=O)Nc2sc3c(c2C#N)CCCC3)no1,-,-,12,-,-,-
COc1cccc(C(=O)Nc2nnc(C3CCCO3)s2)c1 (stereo not given),-,-,-,-,1.0,-
CC(C)(C)n1nnnc1C1c2ccccc2C(=O)N1CCc1c[nH]c2ccccc12 (stereo not given),4.2,-,-,-,-,.
Cc1ccc(CC(=O)N2CCN(c3cccc(C(F)(F)F)c3)CC2)cc1,-,-,-,-,-,-
Cc1ccc(S(=O)(=O)N2C[C@H]3C(=O)C[C@@H]4C(=O)N(c5ccccc5)C(=O)[C@@H]4[C@@H]3C[C@H]2c2cccs2)cc1,-,-,-,-,-,.
Cc1ccc(S(=O)(=O)N2CCC(C(=O)Nc3cccnc3)CC2)cc1,-,-,-,-,-,5.4
CS(=O)(=O)N1CCc2cc(C(=O)Nc3ccccc3Cl)ccc21,-,-,-,-,-,20.9
CCOCCCNC(=O)Cn1cnc2c(cnn2-c2ccc(F)cc2)c1=O,-,-,-,-,-,-
COc1ccc(N(CC(=O)N/N=C(\C)c2ccc(C)cc2)S(=O)(=O)c2ccccc2)cc1,-,-,-,-,-,-
COc1ccc(N(CC(=O)N2CCOCC2)S(C)(=O)=O)cc1OC,-,-,-,-,-,-
COC(=O)c1sc(=S)n(Cc2ccccc2)c1C,-,-,-,-,-,12
O=C(Nc1ccccc1)c1ccn[nH]1,-,-,-,-,-,4.3
SMILES,DAX1 inh-1,SMARCA2 act,hgDAF12 agonist,hcDAF-12 act,ssDAF12 agonist,DAX1 inh-2
COc1ccc(CNCCSc2nnnn2C)cc1OC,-,-,-,-,-,-
COc1cc(OC)cc(C(=O)NC2=NCCS2)c1,-,-,-,-,-,-
CC(C)(C)N(Cc1ccccc1)C(=O)c1ccc2c(c1)OCCO2,-,-,-,-,-,-
N#CC1=C2SC=C(c3ccc(Br)cc3)N2CCCC1=O,3.7,-,11.3,-,-,-
Nn1c(SCC(=O)N2CCOCC2)nnc1-c1ccc(Cl)cc1Cl,-,-,-,-,-,-
CCOC(=O)c1sc2nc3c(SCCC#N)cc(C(=O)c4cc(F)ccc4O)cn3c(=O)c2c1C,-,-,-,-,1.5,-
CCCc1nc2ccc(Cl)cn2c1Cc1ccsc1,-,-,-,-,1.0,.
CC(=O)Nc1ccc(/C=N/NC(=O)c2cc(-c3ccco3)nc3ccccc23)cc1,-,-,-,-,-,-
CCC/C=N/Nc1nc2ccccc2s1,-,-,-,-,-,-
Cc1ccc(-c2nc3cc(N)ccc3o2)c(C)c1,-,-,12.4,-,-,-
Cc1c(OCC(=O)N[C@@H](Cc2ccccc2)C(=O)O)ccc2c1oc(=O)c1ccccc12,-,-,-,-,-,4.5
CCn1nnc(NC(=O)c2ccccc2Br)n1,-,-,-,-,1.0,-
O=C(CSc1ccc2ccccc2n1)N/N=C/c1ccccc1O,-,-,-,-,-,-
CCn1cc(CN2CCC(n3nccc3NC(=O)C(OC)c3ccccc3)CC2)cn1 (stereo not given),-,-,-,-,-,-
CN=CC1=C(O)c2ccccc2C1=O,-,-,-,-,-,-
N#Cc1ccsc1NC(=O)COC(=O)c1cc(Br)ccc1O,-,-,-,-,-,6.0
O=C(CCSCCc1ccccn1)Nc1ccc(Br)cc1F,-,-,-,-,2.0,-
O=C(C1CCN(S(=O)(=O)c2cccs2)CC1)N1CCCCC1,-,-,-,-,-,-
c1ccc(SCCOCCN2CCc3ccccc3C2)cc1,-,-,-,6.3,-,-
Nc1ccc(-c2nc3ccc(-c4nc5ccccc5o4)cc3[nH]2)cc1,-,-,-,-,-,-
CC(=O)C1=C(C)N(c2ccccc2)C(=O)C1(NS(=O)(=O)c1ccc(N)cc1)C(F)(F)F (stereo not given),-,-,-,5.6,1.5,-
COc1cccc(-c2nn(C)c3sc(C(=O)NCc4ccco4)cc23)c1,-,-,-,-,-,-
COc1ccc(OC)c(C2=NOC(C(=O)NCc3cccnc3)C2)c1 (stereo not given),-,-,-,-,-,-
Cc1nc2c3ccccc3n(CC(=O)c3ccc(F)cc3)c(=O)n2n1,-,-,-,-,-,-
NC(=O)C1CCN(c2nc(-c3ccc(N)cc3)cs2)CC1,.,.,-,-,-,.
O=C(Nc1ccc(Br)cc1Br)Nc1cccc2[nH]c([C@@H]3O[C@H](CO)[C@@H](O)[C@H](O)[C@H]3O)nc12,-,-,-,-,0.9,.
Brc1ccc2nc(-c3ccco3)c(CC3CCCCC3)n2c1,-,-,-,-,1.3,.
COc1ccc(-c2cc(C(=O)Nc3cc(OC)c(OC)c(OC)c3)no2)cc1,-,-,-,-,-,-
CC(C)[C@H](NC(N)=O)C(=O)NNC(=O)COc1cccc(C(F)(F)F)c1,-,-,-,-,-,6.5
O=C(c1cccs1)c1sccc1Cc1ccccc1,-,-,-,-,-,-
